Source: ChEMBL document CHEMBL1157539, “Thousands of chemical starting points for antimalarial lead identification” (Nature, 2010)

What was measured:
Assay type in all cases: functional
Plasmodium falciparum [1] = experiment: GSK_TCMDC: Inhibition of Plasmodium falciparum 3D7 in whole red blood cells, using parasite LDH activity as an index of growth. Test compounds present at 2uM
Plasmodium falciparum [2] = experiment: GSK_TCMDC: Inhibition of Plasmodium falciparum Dd2 in whole red blood cells, using parasite LDH activity as an index of growth. Test compounds present at 2uM
HepG2 = experiment: GSK_TCMDC: Percent inhibition of human HepG2 cell line. Test compounds present at 10uM.

| Structure (SMILES) | Inhibition (Plasmodium falciparum [1]) [%] | Inhibition (Plasmodium falciparum [2]) [%] | Inhibition (HepG2) [%] |
| --- | --- | --- | --- |
| O=C(O)/C=C\C(=O)O.c1ccc(COc2ccnc(NCCCOc3cccc(CN4CCCCC4)c3)c2)cc1 | 100 | 51 | 22 |
| CCOC(=O)NCC(=O)Nc1cccc(-c2cccc(-c3nc4cc(C(F)(F)F)ccc4[nH]3)c2)c1 | 91 | 34 | 59 |
| N=C(N)NN=CC(=O)Nc1ccc(C(F)(F)F)cc1.O=S(=O)(O)O | 100 | 9 | 5 |
| O=C(c1ccc(Br)o1)N1N=C(c2cccs2)CC1c1ccc(Br)cc1 (centres undefined) | 96 | 45 | 5 |
| CN(C)CCN(C)Cc1ccc(-c2ccc(NC(=O)c3ccc(Cl)cc3)cc2)cc1.O=C(O)C(F)(F)F | 91 | 19 | 51 |
| CCOc1ccc(-c2nonc2NC(=O)c2ccccc2F)cc1OCC | 90 | 100 | 0 |
| NC(=O)c1ccccc1OCC(=O)Nc1cccc(-c2ccc(-c3nc4cc(C(F)(F)F)ccc4[nH]3)cc2)c1 | 92 | 17 | 58 |
| CCNC(=O)NC1CCN(Cc2c(-c3cccs3)nc3ccccc3c2C(=O)N[C@@H](C)C2CCCCC2)CC1 | 95 | 96 | 0 |
| CC(C)c1cccc(OCC2CCN(c3ncc(C(=O)Nc4ccccc4)cc3Cl)CC2)c1 | 89 | 88 | 9 |
| COc1ccc2[nH]c(C(=O)Nc3ccc4[nH]c(-c5ccccc5)nc4c3)cc2c1.O=C(O)C(F)(F)F | 96 | 23 | 51 |
| COc1ccc2nc(/N=C3\NC(c4ccccn4)(c4ccccn4)C(=O)N3C)[nH]c2c1 | 99 | 98 | 65 |
| O=C(C=Cc1ccc(Br)cc1)N1CCC(CCN2CCC(c3c[nH]c4ccccc34)CC2)CC1 | 98 | 24 | 47 |
| O=C(c1cc2nc3c(c(C(F)(F)F)n2n1)CCc1ccccc1-3)N1CCN2CCCC2C1 (centres undefined) | 94 | 3 | 0 |
| CC(C)(C)c1ccc(CN2CCC(CNC(=O)c3cc(-c4ccccc4C(F)(F)F)cs3)C2)cc1.O=C(O)C(F)(F)F (centres undefined) | 92 | 11 | 61 |
| O=C1c2ccccc2-n2c1nc1ccccc1c2=O [TRYPTANTHRIN] | 93 | 80 | 9 |
| CCCCCN1CCC(NS(=O)(=O)c2cccc(C(=O)Nc3ccc(C(F)(F)F)cc3)c2)C1.O=C(O)C(F)(F)F (centres undefined) | 95 | 5 | 45 |
| O=C(/C=C/c1cc([N+](=O)[O-])ccc1Cl)N1CCC(CCN2CCC(c3c[nH]c4ccccc34)CC2)CC1 | 92 | 26 | 25 |
| Cc1cccc2nc(-c3ccc(-c4cccc(CN5CCC(CCN6CCCCC6)CC5)c4)s3)[nH]c12.O=C(O)C(F)(F)F | 100 | 100 | 99 |
| CN(C)C(=O)c1ccc(CN(Cc2ccc3c(c2)OCCO3)Cc2ccc3c(c2)OCO3)cc1 | 89 | 95 | 0 |
| CCC(CC)NCc1c(O)ccc2c(CNC(CC)CC)c(O)ccc12.Cl | 100 | 94 | 4 |
| O=C(NCc1cccc(C(F)(F)F)c1)C1CCCN(C(=O)c2ccc(O)c(-c3ccc(Cl)c(Cl)c3)c2)C1 (centres undefined) | 94 | 32 | 1 |
| CSc1ccc(CN2CCC(CNC(=O)c3cc(-c4ccccc4F)cs3)C2)cc1.O=C(O)C(F)(F)F (centres undefined) | 90 | 13 | 32 |
| Cc1cc(NCC(C)C)c2[nH]nc(-c3ccccc3)c2n1 | 99 | 30 | 9 |
| Cc1ccccc1C1CCN(c2ncc(C(=O)NC3CC3)cc2Cl)CC1.O=C(O)C(F)(F)F | 96 | 96 | 22 |
| O=C(CSc1nccn1Cc1ccco1)Nc1cc(C(F)(F)F)ccc1Cl | 91 | 66 | 9 |
| CCOC(=O)Nc1cc(-c2csc(N=C(N)N)n2)cc([N+](=O)[O-])c1 | 100 | 88 | 12 |
| COc1ccc(O)c(C(=O)NCCc2ccc(OC)c(-c3ccc(C(C)(C)C)cc3)c2)c1 | 88 | 91 | 11 |
| CS(=O)(=O)c1ccc(-c2cc(C(F)(F)F)nc(N[C@@H]3CCCC[C@H]3OCc3ccccc3)n2)cc1 | 100 | 99 | 8 |
